Reference: PubChem BioAssay
Calls of active or inactive are those of the source.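 Rule for the calls, unless noted: active = fluorescence slope after compound addition differing from the mean of all screened samples at 99.7% confidence, in either direction; inactive = the rest.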

Experiments:
[1] = inhibitors of TNFa-induced NFkB p65 translocation, primary screen, imaging, HUVEC, MLSMR starter and 10KST1 sets (AID 438;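 active = inhibition above 20% together with a positive visual image hit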;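 note: compound added about 3h40 before a 20 min TNFalpha stimulation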;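 for inhibition: signal is the nuclear over cytoplasmic p65 intensity ratio per well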); details: HUVEC TNFa-induced p65 nuclear translocation; cell count: measured here: nuclei count (cytotoxicity indicator), at 2.08 µM; inhibition: at 2 µM, stronger effect = higher value, 0% TNFa-plus-vehicle, 100% no-TNFa wells
[2] = reduction of polyQ htt aggregates in cells – imaging, exon1htt(103Q)mCFP cells, high-content imaging, primary screen (AID 483;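 active = visual image review flags a hit and inhibition of aggregation exceeds 20%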;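 note: compound exposure lasted 3 days before fixation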;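 for nuclei count: percent of the per-plate median nuclei count of sample wells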); details: exon1htt(103Q)mCFP cell line, aggregate imaging, at 2 µM; inhibition of aggregation: stronger effect = higher value; nuclei count: measured here: cell count, toxicity
[3] = endothelial E-selectin expression blockers – imaging, HUVEC, immunofluorescence, MLSMR starter and 10KST1 sets, primary screen (AID 487;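 active = visually confirmed hit in the image check and inhibition above 20%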;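 for inhibition: signal is fraction of cell area covered by stained E-selectin grains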;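 for nuclei count: 100% = median nuclei count of all wells on the same plate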); details: HUVEC TNFalpha-induced E-selectin immunofluorescence imaging, at 2 µM; inhibition: stronger effect = higher value; nuclei count: measured here: cell number, toxicity
[4] = biological target: Voltage-gated potassium channel subunit beta-2 (Rattus norvegicus) (UniProt P62483); assay: inhibitors of rat Kvbeta2 reductase activity – biochemical, NADPH fluorescence, primary screen (AID 622;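 active = fluorescence slope higher than the sample average by over 3 SD, cut at about -0.22 in these data, passing the limit was not always enough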;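 note: slope of raw intensity against log time taken from 70 to 1610 s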); details: recombinant KvBeta, 4-cyanobenzaldehyde reduction, at 10 µM, stronger effect = higher value
Voltage-gated potassium channel subunit beta-2 (Rattus norvegicus), sequence (P62483 whole entry, looked up): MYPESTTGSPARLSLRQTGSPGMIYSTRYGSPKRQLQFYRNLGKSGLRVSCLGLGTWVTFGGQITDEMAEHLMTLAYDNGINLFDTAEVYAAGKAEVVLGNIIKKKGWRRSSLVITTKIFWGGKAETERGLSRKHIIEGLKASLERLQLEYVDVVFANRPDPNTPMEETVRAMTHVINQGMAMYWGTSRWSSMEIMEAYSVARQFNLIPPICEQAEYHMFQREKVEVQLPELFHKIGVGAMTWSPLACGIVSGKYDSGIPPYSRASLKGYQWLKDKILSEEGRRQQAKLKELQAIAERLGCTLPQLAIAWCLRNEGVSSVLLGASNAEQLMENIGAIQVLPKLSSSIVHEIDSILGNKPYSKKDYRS

[5] = biological target: Voltage-gated potassium channel subunit beta-2 (Rattus norvegicus) (UniProt P62483); assay: enhancers of rat Kvbeta2 NADPH turnover – biochemical, NADPH fluorescence, primary screen (AID 623;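 active = NADPH fluorescence slope more negative than the mean of all samples by about 3 SD, 99.7% confidence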;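 note: fluorescence intensity change per second fitted from 20 to 320 s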); details: Recombinant KvBeta, NADPH fluorescence decrease slope, 10 min; at 10 µM; stronger effect = lower value
[6] = biological target: Alpha-2C adrenergic receptor (Homo sapiens) (UniProt P18825); assay: compounds altering alpha2C-coupled GIRK flux – cell-based, HEK293 alpha2C/GIRK1/2, thallium flux, primary screen (AID 624); details: thallium flux BTC fluorescence, at 10 µM, actives lie on both sides;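 note: slope of fluorescence ratio to pre-addition baseline per second over 15 to 24 s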
Alpha-2C adrenergic receptor (Homo sapiens), sequence (P18825 whole entry, looked up): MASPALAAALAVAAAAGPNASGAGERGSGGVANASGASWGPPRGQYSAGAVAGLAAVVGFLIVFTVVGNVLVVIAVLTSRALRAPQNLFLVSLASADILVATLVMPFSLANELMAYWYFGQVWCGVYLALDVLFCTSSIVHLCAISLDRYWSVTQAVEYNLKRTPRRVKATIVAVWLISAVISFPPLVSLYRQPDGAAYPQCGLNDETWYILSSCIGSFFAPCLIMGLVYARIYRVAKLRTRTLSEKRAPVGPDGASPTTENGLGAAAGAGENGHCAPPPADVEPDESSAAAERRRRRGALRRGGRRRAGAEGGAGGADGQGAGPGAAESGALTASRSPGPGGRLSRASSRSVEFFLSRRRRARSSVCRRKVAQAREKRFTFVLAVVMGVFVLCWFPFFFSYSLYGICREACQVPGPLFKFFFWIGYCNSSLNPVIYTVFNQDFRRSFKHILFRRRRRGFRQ

[7] = blockers of RIG-like receptor reporter activation – cell-based, Sendai virus stimulus, luciferase, 10K MLSCN set, TLR/RLR signaling modifier project, primary screen (AID 602276;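 active = inhibition at or above 50% at 10 µM; inactive = inhibition below 50%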;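 note: firefly luciferase from ISG56 promoter only with Renilla not read in this screen; 0% = Sendai virus plus DMSO and 100% = medium plus DMSO without virus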); details: HEK293 RL24 IRF3 luciferase reporter, at 10 µM, stronger effect = higher value
[8] = TLR3 IRF3 reporter activation blockers – cell-based, poly I:C stimulus, luciferase, 10K MLSCN set, primary screen (AID 602277;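 active = inhibition of the reporter signal at or above 50%; inactive = inhibition below 50%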); details: HEK293-TLR3 RL24 IRF3 luciferase reporter, at 10 µM, stronger effect = higher value

Structure (SMILES)	cell count [1]	inhibition [1]	inhibition of aggregation [2]	nuclei count [2]	inhibition [3]	nuclei count [3]	fluorescence slope [4]	NADPH fluorescence slope [5]	slope [6]	inhibition [7]	inhibition [8]
Cn1c(=N)n(CC(=O)O)c2ccccc21	681	-13.8% (inactive)	6.2% (inactive)	114%	-51.5% (inactive)	131%	-0.595 (inactive)	-2.3e-05 (inactive)	0.00551 (inactive)	9.99% (inactive)	11.8% (inactive)
CC(C)(C)NC(=O)NC(=O)COc1ccccc1C#N	432	-28.2% (inactive)	-6.3% (inactive)	108%	-27% (inactive)	139%	-0.591 (inactive)	8.6e-06 (inactive)	0.0068 (inactive)	2.8% (inactive)	-67.2% (inactive)
CCCN1C=CC(=C2C(=O)c3ccccc3C2=O)C=C1	418	2% (inactive)	16.6% (inactive)	44.6%	-7.6% (inactive)	111%	-0.377 (inactive)	-6.2e-05 (inactive)	0.00522 (inactive)	29.8% (inactive)	89.4% (active)
COc1cc(OC)cc(OCC(O)Cn2cnc(-c3ccccc3)c2)c1 (centres undefined)	586	6% (inactive)	-5.4% (inactive)	92.1%	11.1% (inactive)	94.7%	-0.469 (inactive)	-4e-05 (inactive)	0.00517 (inactive)	17.6% (inactive)	31.3% (inactive)
COC(=O)C(CC(C)C)NC(=O)CSc1nc(-c2ccccc2)c(C#N)c(=O)[nH]1 (centres undefined)	467	-10.9% (inactive)	-13% (inactive)	64.5%	-3.8% (inactive)	81.7%	-0.402 (inactive)	-0.000101 (inactive)	0.0059 (inactive)	15.4% (inactive)	28.8% (inactive)
COc1cc(OC)nc(NC(=O)CSc2nc3ccccc3o2)n1	740	-0.3% (inactive)	-30.6% (inactive)	102%	-18.2% (inactive)	107%	-0.609 (inactive)	-2.6e-05 (inactive)	0.00329 (inactive)	12.8% (inactive)	-3.75% (inactive)
CCOc1ccc(OCCCCN(C)C)cc1	386	1.8% (inactive)	5.3% (inactive)	110%	-111% (inactive)	104%	-0.299 (inactive)	-6.7e-06 (inactive)	0.00564 (inactive)	8.3% (inactive)	27.7% (inactive)
CCOc1cc(C2CC(=O)N3CN(C4CCCCC4)CSC3=C2C#N)ccc1O (centres undefined)	818	2.3% (inactive)	-24.4% (inactive)	114%	-31.4% (inactive)	110%	-0.607 (inactive)	1.8e-05 (inactive)	0.00576 (inactive)	11.2% (inactive)	19.8% (inactive)
O=C(Cn1nc(Cc2ccncc2)c2ccccc2c1=O)N1CCc2ccccc2C1	726	-7.3% (inactive)	-6.8% (inactive)	103%	-57.6% (inactive)	122%	-0.527 (inactive)	-2.1e-05 (inactive)	0.0064 (inactive)	-3.59% (inactive)	15.5% (inactive)
COc1ccc2[nH]c(=O)c(CN(CC3CCCO3)C(=O)Nc3ccc(F)cc3)cc2c1 (centres undefined)	621	3% (inactive)	12.1% (inactive)	95.3%	-38.1% (inactive)	114%	-0.512 (inactive)	7.8e-06 (inactive)	0.00737 (inactive)	-18.3% (inactive)	-13.3% (inactive)
Cc1ccccc1CSc1nnc(C)c(=O)[nH]1	600	1.1% (inactive)	-41.3% (inactive)	105%	-37.9% (inactive)	133%	-0.581 (inactive)	1.6e-05 (inactive)	0.00756 (inactive)	12.3% (inactive)	13.6% (inactive)
COc1cccc(C2=NOC(C(=O)N3CCc4ccccc4C3)C2)c1 (centres undefined)	606	4.7% (inactive)	11% (inactive)	97.3%	10.4% (inactive)	107%	-0.605 (inactive)	-4.1e-05 (inactive)	0.00592 (inactive)	-5.64% (inactive)	-15% (inactive)
Nc1nnn(Cc2ccccc2)n1	885	8.7% (inactive)	5.4% (inactive)	114%	-20.6% (inactive)	114%	-0.566 (inactive)	-2.4e-05 (inactive)	0.00494 (inactive)	0.136% (inactive)	99.3% (active)
Clc1ccc2nc(N3CCCCC3)[nH]c2c1	706	5.6% (inactive)	11.3% (inactive)	98.7%	-82.5% (inactive)	102%	-0.446 (inactive)	-6.8e-05 (inactive)	0.00544 (inactive)	-26% (inactive)	-98.5% (inactive)
Cc1ccc(-c2cc(C(F)(F)F)n3nc(C(=O)N4CCCC4)cc3n2)cc1	336	5.5% (inactive)	13.3% (inactive)	107%	-148% (inactive)	127%	-0.512 (inactive)	-1.4e-05 (inactive)	0.00691 (inactive)	-0.996% (inactive)	-25.5% (inactive)
COc1ccc(S(=O)(=O)N2CCN(CC(=O)Nc3ccc(F)c(F)c3)CC2)cc1	322	-7.6% (inactive)	9.7% (inactive)	94.6%	-62.9% (inactive)	97.3%	-0.51 (inactive)	-2.7e-05 (inactive)	0.00502 (inactive)	22.7% (inactive)	32% (inactive)
CC(C)CNS(=O)(=O)c1ccc(CCC(=O)N2CCOCC2)cc1	647	1.1% (inactive)	-3% (inactive)	104%	-45.6% (inactive)	104%	-0.471 (inactive)	-4.8e-05 (inactive)	0.00694 (inactive)	8.44% (inactive)	21.1% (inactive)
CCOc1ccc(Oc2nc(Nc3ccc(C)cc3)nc(N(C)C)n2)nn1	619	-0.3% (inactive)	25.8% (inactive)	71.1%	-14.3% (inactive)	106%	-0.491 (inactive)	-4.9e-05 (inactive)	0.00543 (inactive)	-17.8% (inactive)	1.23% (inactive)
COc1ccc(CCNC(=O)c2cc3sc(Cl)cc3n2C)cc1OC	611	4.1% (inactive)	-8.1% (inactive)	99.5%	2.3% (inactive)	89%	-0.626 (inactive)	-4e-05 (inactive)	0.00715 (inactive)	-15.3% (inactive)	-18.8% (inactive)
